Assay outcomes deposited in PubChem by National Center for Advancing Translational Sciences (NCATS).
An excerpt weighted towards active compounds, which were near 4.4% of everything screened.
D1 agonist = Allosteric Agonists of the Human D1 Dopamine Receptor: qHTS; D(1A) dopamine receptor (Homo sapiens), P21728; HEK293 T-REx D1 cells, calcium flux, agonist mode; activation, % at 2 µM; actives 1% (n = 360,000); AID 504660, 2011; also: 0% is about no effect
Target sequence (P21728 whole entry, looked up): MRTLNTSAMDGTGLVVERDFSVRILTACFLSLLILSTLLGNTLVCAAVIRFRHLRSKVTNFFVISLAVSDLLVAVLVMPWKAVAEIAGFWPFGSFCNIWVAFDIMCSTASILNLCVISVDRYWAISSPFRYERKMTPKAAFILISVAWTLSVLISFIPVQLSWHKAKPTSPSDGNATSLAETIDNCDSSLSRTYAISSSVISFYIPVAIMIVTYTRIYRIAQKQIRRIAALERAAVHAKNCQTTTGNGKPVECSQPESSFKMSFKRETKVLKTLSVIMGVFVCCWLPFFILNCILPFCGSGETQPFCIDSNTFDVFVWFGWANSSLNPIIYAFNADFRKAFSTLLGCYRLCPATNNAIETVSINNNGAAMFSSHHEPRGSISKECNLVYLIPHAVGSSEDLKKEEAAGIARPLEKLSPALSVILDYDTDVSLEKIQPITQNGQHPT
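Inducible HEK293 T-REx D1 cells, force-coupled to calcium signalling, were plated at 4000 cells/well with tetracycline and held overnight at 30 C. After no-wash calcium dye loading, compound-evoked calcium rise over 180 s flagged agonists.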
USP1-UAF1 inh = Inhibitors of USP1/UAF1: Primary Screen; Ubiquitin carboxyl-terminal hydrolase 1 (Homo sapiens), O94782; recombinant USP1/UAF1, Ub-Rhodamine cleavage fluorescence; Potency, µM (titrated, usually from 57.1 µM), inactives show top-dose activity change, negative = inhibition, usual class: inhibitors; actives 0.23% (n = 390,000); AID 743255, 2014; active = well fitted inhibition curve with a large enough effect; inconclusive = small, poorly fitted or top-dose-only effect; inactive = no such curve, though single readings can be large or run the other way; also: potency is read from the fitted curve at half-maximal effect; % is scaled to controls: 0 for no effect and ±100 for the full control effect; nearly all actives have a fitted effect of over 60% in size
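In this screen, compounds sit with the deubiquitinase complex (1nM) for 15 min at room temperature before Ub-Rho is added at 150nM final. Fluorescence rise is then followed for 6 reads every 60 seconds.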
D1 PAM = Potentiators of Human D1 Dopamine Receptor: qHTS; D(1A) dopamine receptor (Homo sapiens), P21728; HEK293 TREx D1 cells, calcium flux, dopamine EC20 potentiation; potentiation, % at 10 µM; actives 0.036% (n = 360,000); AID 504651, 2011; in the data active = potentiation above about 30%; also: 0% is about no effect
D1 antagonist = Antagonist of Human D 1 Dopamine Receptor: qHTS; activity change, negative = inhibition, % at 10 µM; D(1A) dopamine receptor (Homo sapiens), P21728; actives 3.2% (n = 360,000); HEK293 TREx D1 cells, calcium flux, dopamine EC80; active compounds read low; in the data active = activity change below about -30%; also: % is scaled to controls: 0 for no effect and ±100 for the full control effect
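HEK293 T-REx cells expressing inducible, force-coupled D1 receptor; no-wash Ca dye, 30–90 min RT. Cmpd → 180 s read at 1 Hz → EC80 DA → 180 s read.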
TRHR enhancer = qHTS for Small Molecule Agonists and Allosteric Enhancers of Human TRH Receptor: Primary Screen for Enhancers; Thyrotropin-releasing hormone receptor (Homo sapiens), P34981; TRHR cells, fluo-8 calcium fluorescence, EC20 TRH enhancement; enhancement, % at 2 µM; actives 0.66% (n = 360,000); AID 493056, 2011; in the data active = enhancement above about 30%; also: 0% is about no effect
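TRHR-expressing cells loaded with fluo-8 calcium dye were read kinetically (ex 480/em 530) during compound addition, then stimulated with an EC20 of TRH (10 nM final). Enhancement of the Gq-mediated intracellular calcium response was scored.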
TRHR ag = qHTS for Small Molecule Agonists and Allosteric Enhancers of Human TRH Receptor: Primary Screen for Agonists. Thyrotropin-releasing hormone receptor (Homo sapiens), P34981. TRHR cells, calcium flux fluo-8, FDSS agonist mode. activation, % at 2 µM. actives 0.18% (n = 360,000). AID 493084, 2011; also: 0% is about no effect
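Read-out: compound-evoked intracellular calcium rise in TRHR cells, fluo-8 dye, kinetic FDSS fluorescence at 1 s/cycle following a 10-cycle baseline. Cells cultured overnight before dye loading (30 min–1.5 h, RT).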
* marks the source's active call; other numbers are inactive results; ? = inconclusive; / = no result shown. Rule as the data show it, unless noted: active = activation above about 30%; inactive = the rest.

SMILES	D1 agonist	USP1-UAF1 inh	D1 PAM	D1 antagonist	TRHR enhancer	TRHR ag
Cc1cc(C)cc(-n2c(O)c(C=Nc3ccc(N4CCOCC4)cc3)c(=O)[nH]c2=S)c1	35.0*	-20.5%	-0.1	-3.5	0.9	-0.2
CCOc1ccc(CN(CCc2ccc3c(c2)OCO3)Cc2ccc(OC)c(Br)c2)cc1	8.5	-7.2%	-2.5	-21.1	-10.4	1.4
COc1ccc(-c2nc(CN3C(=O)CN=C(c4ccccc4)c4ccccc43)c(C)o2)cc1	13.1	-4.4%	-4.0	-23.3	2.9	0.3
Cc1ccc(-n2c(/C=C/c3cc(Br)cs3)nc3ccccc3c2=O)cc1	-1.1	6.1%	-0.2	2.2	0.1	0.7
COc1cccc(-n2c(/C=C/c3cccc(C)c3)nc3ccccc3c2=O)c1	1.0	?	-0.1	-1.4	9.0	0.2
NCCc1c[nH]c2ccc(C(N)=O)cc12	1.6	-22.9%	-6.5	34.7	-2.9	-0.1
NCCc1ccc(OCc2ccccc2)c(OCc2ccccc2)c1	33.7*	-9.0%	-1.8	10.7	1.7	4.4
CCCc1ccc(OCC(=O)Nc2ccc(Cl)cc2C(=O)c2ccccc2)cc1	2.3	-12.3%	4.8	-4.3	4.6	-1.3
CCCCn1c(O)c(C(CC)=NCCc2ccccc2)c(=O)[nH]c1=O	1.8	-19.3%	-6.0	-3.1	-0.7	0.0
Cc1ccc(OCC(=O)N2CCN(Cc3ccc4c(c3)OCO4)CC2)cc1C	0.7	-17.6%	-2.6	0.4	-2.6	-0.4
COc1ccc(CN2C(=O)NC(=O)/C(=C/c3cc(OC)c(OC)c(OC)c3)C2=O)cc1	4.9	-13.6%	2.3	-13.3	3.3	2.3
O=c1[nH]c(=S)n(-c2ccccc2F)c(O)c1C=Nc1ccc(N2CCOCC2)cc1	24.0	25.1µM*	-0.3	2.8	-0.9	20.5
O=C(Nc1ccc(Cl)cc1)OC1CN2CCC1CC2 (stereo unspecified)	30.1*	-21.0%	-7.8	-14.7	-5.0	1.7
Cc1cccc(N2C(=O)/C(=C/c3ccc(N4CCN(C)CC4)o3)C(=O)NC2=S)c1C	67.8*	?	1.6	5.7	-2.6	20.1
O=C1NC(=O)C(=C/C=C/c2coc3ccc(Br)cc3c2=O)C(=O)N1	83.1*	/	-1.9	1.1	9.7	41.3*
CSc1nnc([C@@H](N)Cc2ccccc2)o1	1.0	-13.6%	1.2	11.2	-5.1	-0.1
N#Cc1cc2c(nc1SCC(=O)Nc1ccc(OC(F)(F)F)cc1)C1CCN2CC1	21.2	-0.7%	-0.3	-20.4	-0.3	0.1
CC(Cc1ccccc1Sc1ccccc1O)N(C)C (stereo unspecified)	40.3*	-2.5%	-0.2	-38.5*	15.8	2.1
CCOc1ccc(-n2c(O)c(C=Nc3ccc(N4CCOCC4)cc3)c(=O)[nH]c2=O)cc1	3.2	-11.6%	-2.6	-12.1	1.5	2.0
O=C(COc1ccc(Br)cc1)N1CCN(Cc2ccc3c(c2)OCO3)CC1	5.0	-25.5%	-0.4	-34.4*	3.6	0.7
Cc1ccc(Cl)cc1Nc1nn2c(=O)c3ccc(C(=O)NCc4cccs4)cc3nc2s1	1.6	?	-1.1	-4.3	4.1	0.4
CN1CC[C@@]23CCCC[C@@H]2[C@@H]1Cc1ccc(O)cc13	7.3	-14.4%	-2.6	-32.4*	-3.1	-0.6
CC(C)C(=O)Nc1ccc([N+](=O)[O-])c(C(F)(F)F)c1	23.6	?	-5.0	-18.0	0.4	0.8
O=C1CC(c2ccc(C(F)(F)F)cc2)c2c(c3ccccc3oc2=O)O1 (stereo unspecified)	2.6	-26.5%	0.1	0.3	0.2	1.4
COc1ccc(CNC(=O)CSCc2cnn(-c3ccccc3)c2-n2cccc2)cc1OC	43.3*	?	-4.1	-33.6*	-1.2	-2.2
SMILES	D1 agonist	USP1-UAF1 inh	D1 PAM	D1 antagonist	TRHR enhancer	TRHR ag
CCN(CC)c1ccc(N=Cc2c(O)n(-c3ccc(Cl)cc3)c(=O)[nH]c2=O)cc1	6.4	-23.5%	-5.6	-37.6*	-1.1	2.2
c1ccc2c(CCNCc3ccc4c(c3)OCO4)c[nH]c2c1	98.6*	-13.3%	-2.0	-42.7*	6.2	-0.2
COc1cccc(NC(=O)CCc2nc(-c3ccc(C(C)(C)C)cc3)no2)c1	2.6	?	3.2	3.9	7.9	0.3
Nc1c(C(=O)Nc2cccc(F)c2)sc2nc(-c3cccs3)ccc12	32.5*	?	-3.5	-7.1	-12.6	4.6
C=CCn1c(O)c(C=Nc2ccc(N(CC)CC)cc2)c(=O)[nH]c1=O	30.8*	?	-3.8	-4.9	7.9	11.3
CCCCCC[N+](=O)[O-]	0.7	-4.9%	-3.0	/	0.4	-0.2
Cc1cc2c(C(F)(F)F)cc(=O)oc2c2c1NCCC2	112.8*	?	3.6	-9.3	21.4	90.8*
O=C(NCc1ccccc1)N1CCc2c(sc3c2CCCC3)C1c1ccccc1 (stereo unspecified)	4.9	?	-1.1	13.4	0.7	-0.1
CC1=NN(c2ccccc2)C(=O)C1/C=C1/C(=O)NC(=O)N(c2cc(C)cc(C)c2)C1=O (stereo unspecified)	4.8	-5.6%	-1.3	-36.8*	-0.5	0.3
Nc1ccc2nonc2c1[N+](=O)[O-]	91.7*	31.6µM*	1.9	-12.4	3.8	16.6
Ic1ccccc1CN[C@@H]1C2CCN(CC2)[C@@H]1C(c1ccccc1)c1ccccc1	83.5*	-21.4%	23.6	-31.2*	8.5	-0.5
COc1cccc(C(=O)c2cn(CC(=O)Nc3cc(Cl)c(OC)cc3OC)c3nc(C)ccc3c2=O)c1	4.5	?	-1.4	28.1	-3.3	-0.5
O=C1C=C(N2CC2)c2ccccc2C1=O	/	7.08µM*	/	/	/	/
CCOc1ccc(CNCCc2ccc3c(c2)OCO3)cc1	30.5*	-21.9%	-8.0	-8.0	1.1	1.5
Cc1ccccc1N1C(=O)/C(=C/c2ccco2)C(=O)NC1=S	0.3	/	-3.0	-16.5	4.6	0.0
NCC(O)c1cc(O)c(O)cc1F (stereo unspecified)	37.2*	-12.8%	-6.4	-85.1*	-4.1	0.7
CN1CCC(N(C)c2nc(-c3ccc([N+](=O)[O-])cc3)nc3ccccc23)CC1	36.5*	-16.7%	-3.0	-7.3	0.8	3.0
O=C(Nc1cccc(Cl)c1)OC1CN2CCC1CC2 (stereo unspecified)	22.4	-23.1%	-5.4	-38.3*	-5.8	3.3
Cc1ccc(-n2c(/C=C\c3ccc(F)c(F)c3)nc3ccccc3c2=O)c(C)c1	0.0	-21.6%	-1.4	10.1	-1.7	-0.3
O=C(Nc1ccccc1Cl)OC1CN2CCC1CC2 (stereo unspecified)	13.9	-9.5%	-6.2	-37.6*	-2.7	3.8
COc1cc(C(=O)OCc2cc(=O)c(O)co2)ccc1OC(F)F	5.0	?	-4.3	18.6	5.9	0.2
